Source: PubChem BioAssay
Sampled rows, rich in hits. Any-hit rate of the full collection: about 21%.
DRD3 antagonist: blocks the human D3 dopamine receptor; P35462; D3R cells, DiscoveRx beta-arrestin luminescence, antagonist mode; active compounds read low; max response, negative = inhibition, %; 2.5% of 360,000 active; AID 652054; in the data active = max response below about -50%; inconclusive = no clear call, values can overlap the other calls; note: % is set by controls: 0 for no effect and ±100 for the full control effect
Target sequence (P35462 whole entry, looked up): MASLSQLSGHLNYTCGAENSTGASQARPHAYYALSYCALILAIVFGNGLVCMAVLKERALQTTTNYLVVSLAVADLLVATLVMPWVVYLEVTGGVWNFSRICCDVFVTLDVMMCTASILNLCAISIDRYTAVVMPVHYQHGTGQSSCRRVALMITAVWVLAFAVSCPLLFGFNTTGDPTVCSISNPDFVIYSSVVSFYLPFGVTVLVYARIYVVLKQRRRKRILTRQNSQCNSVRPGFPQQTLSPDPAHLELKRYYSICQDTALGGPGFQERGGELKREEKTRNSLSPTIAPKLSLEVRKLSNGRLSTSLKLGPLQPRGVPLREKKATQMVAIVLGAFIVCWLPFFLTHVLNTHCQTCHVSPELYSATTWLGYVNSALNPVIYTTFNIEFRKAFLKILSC
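Cells plated overnight at 1500 cells/well, then exposed to library compounds with dopamine controls for 90 minutes at 37 degrees C. DiscoveRx reagent added for 30–60 minutes at room temperature; luminescence read, quantitative HTS format.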
D3 ag: activates the human D3 dopamine receptor | P35462 | D3R DiscoveRx beta-arrestin cells, luminescence, 90 min | max activation, % | 0.58% of 410,000 active | AID 652048; in the data active = max activation above about 30%; note: 0% is about no effect
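Agonist-mode cell screen: cells plated at 1500/well and incubated overnight at 37 °C, then exposed to library compounds for 90 min at 37 °C. Detection reagent was added for 30–60 min at room temperature, and luminescence was read.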
TDP1 cell noCPT: qHTS for Inhibitors of human tyrosyl-DNA phosphodiesterase 1 (TDP1): qHTS in cells in absence of CPT. DT40 Tdp1-/- hTDP1 cells, no CPT, ATP luminescence, 48 h. Potency, µM (series often up to 46.2 µM), inactives show at the highest dose activity change, negative = growth inhibition, usual class: inhibitors. 15% of 420,000 active; note: potency is the fitted concentration of half-maximal effect; % is set by controls: 0 for no effect and ±100 for the full control effect; nearly all actives have a fitted effect of over 55% in size
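Growth of hTDP1-complemented DT40 Tdp1-knockout cells is measured by ATP luminescence after at least 48 hr compound exposure at 37 °C, with DMSO substituting for the 20 nM CPT used in the parallel screen.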
IL-1B inflam inh: inhibitors of inflammasome signaling (IL-1 beta secretion); 4.7% of 360,000 active; activity change, % at 57.5 µM; AID 743279; THP-1 LPS/ATP IL-1B secretion, AlphaLISA, 16 h; active compounds read low; in the data active = activity change below about -50%; inconclusive = mostly about -30% to -49%; note: % is set by controls: 0 for no effect and ±100 for the full control effect
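THP-1 cells pretreated 1 hr with compounds (up to 57.5 uM final), then stimulated with LPS (250 ng/mL final) plus ATP (1.25 mM final); secreted IL-1B measured by AlphaLISA after 16 hr, decreased signal indicating inhibition.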
ClpP mod: qHTS Assay for Activators of ClpP; purified B. subtilis ClpP, FRET peptide cleavage, 20 min; 1.9% of 340,000 active; Potency, µM (doses to about 57.5 µM), without a hit: top-dose activity change, negative = active; active = well fitted falling curve with a large enough effect; inconclusive = small, poorly fitted or top-dose-only effect; inactive = no such curve, though single readings can be large or run the other way; note: potency is the fitted concentration of half-maximal effect; the source files actives as falling curves though it sought activators and does not explain the sign; nearly all actives have a fitted effect of over 65% in size
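ClpP 10 microg/mL final, pH 8 Tris/KCl buffer with BSA, glycerol, Tween-20; compound pinned in; FRET-FV substrate; RT 20 min; Ex320/Em430; ΔFRET vs ADEP 5.8 microM, DMSO, no enzyme.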
TDP1 cell CPT: DT40-hTDP1 cell growth loss with CPT; Potency, µM (top dose mostly 46.2 µM), inactives show at the highest dose activity change, negative = growth inhibition, actives largely listed as inhibitors; 12% of 420,000 active; chicken DT40 Tdp1-/-;hTDP1 cells + 20 nM CPT, ATP luminescence, 48 h; note: potency is the fitted concentration of half-maximal effect; % is set by controls: 0 for no effect and ±100 for the full control effect; nearly all actives have a fitted effect of over 55% in size
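Chicken DT40 Tdp1-/- cells complemented with human TDP1, 400 cells/well, exposed to compounds plus 20 nM camptothecin for at least 48 h at 37 C; viability read as ATP content by CellTiter-Glo luminescence.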
Numbers without * were called inactive; u = inconclusive; x = no result given; [ ] = dose if it differs, or a comment. Unless noted, calls come from the whole dose curve; as a rule, active = well fitted inhibition curve with a large enough effect; inconclusive = small, poorly fitted or top-dose-only effect; inactive = flat fitted curve, though single readings scatter.

SMILES	DRD3 antagonist	D3 ag	TDP1 cell noCPT	IL-1B inflam inh	ClpP mod	TDP1 cell CPT
COc1cc(OC)c(NC(=O)c2cnn(-c3cccc(Cl)c3C)c2C2CCN(C(=O)OC(C)(C)C)CC2)cc1Cl	x	-3	-28%	x	-2%	-28%
S=C(Nc1ccc(Oc2ccc(NC(=S)NC3CCCCC3)cc2)cc1)NC1CCCCC1	-7	0	u	-2	0%	u
Cc1c(C(=O)N2CCN(c3ccccn3)CC2)oc2c(F)cccc12	-12	60*	u	-1	x	-28%
O=C(CNS(=O)(=O)c1cccs1)N1CCN(c2ccccc2F)CC1	-13	-6	-18%	5	0%	1%
O=C(Nc1nc2ccccc2[nH]1)c1cccc(F)c1	-9	-1	16µM*	24	x	u
O=S1(=O)CCN(c2ccccc2CC(c2c[nH]c3ccccc23)c2c[nH]c3ccccc23)CC1	-11	-8	13µM*	-11	3%	8.2µM*
CCOC(=O)C(=CNc1nc(-c2ccccc2)c(C(=O)Nc2ccc(-c3ccccc3)cc2)s1)C(=O)OCC	101	27	u	57	13µM*	16µM*
COc1ccccc1NC(=O)c1nn(C)c2c1CS(=O)(=O)c1ccccc1-2	x	5	-18%	x	1%	-22%
c1cncc(OC2CCN(Cc3ccc4c(c3)CN(Cc3ccc5c(c3)OCCO5)CCO4)CC2)c1	x	x	16µM*	x	x	u
COc1ccc(CCn2c(N)c(C(=O)NCc3ccco3)c3nc4ccccc4nc32)cc1OC	-15	2	16µM*	-20	28µM*	23µM*
Cc1cc(C)c(NC(=O)C2CCN(C(=O)N3CCOc4ccccc43)CC2)c(C)c1	x	-2	u	x	1%	u
CCn1c(SC2CCOC2=O)nnc1-c1ccc(Cl)cc1 (configuration not stated)	0	0	1%	-3	0%	-7%
COc1cccc(NC(=O)CSc2nnc(-c3cc(C)[nH]n3)n2N)c1	8	3	3%	18	3%	-4%
c1ccc2c(-c3cnc4cccnn34)cncc2c1	-6	7	-28%	-19	5%	u
CCOc1ccccc1C1CC(=O)Nc2cc3c(cc21)OCO3 (configuration not stated)	6	1	15%	13	1%	-30%
O=C(COC(=O)c1ccccc1NCCO)Nc1ccc(S(=O)(=O)NC2=NCCCCC2)cc1	-16	-2	-29%	35	14µM*	u
COc1ccc(Oc2nc3c(c(=O)n(Cc4ccccc4Cl)c(=O)n3C)n2C)cc1	x	6	6.5µM*	x	-2%	u
O=C(CSc1nnc(-c2ccccc2)c(-c2ccccc2)n1)Nc1ccc(Br)cn1	-2	-3	u	-25	-28%	u
CCN(CC)S(=O)(=O)c1cc(NC(=O)Cc2n[nH]c(=O)c3ccccc23)ccc1C	-11	11	13µM*	-10	x	u
Cc1ccc2c(c1)N(C)/C(=C/c1cccc[n+]1C)S2	-5	-3	0.52µM*	-88*	x	3.7µM*
COC(=O)c1nnn(-c2ccccc2)c1N	6	6	-2%	-16	1%	-17%
CN(C(=S)Nc1ccc(Oc2ccccc2)cc1)C1CCCCC1	u	-2	26µM*	-100*	x	u
O=C(COc1ccc(C(=O)c2ccc(F)cc2)cc1)Nc1cccc(S(=O)(=O)N2CCOCC2)c1	0	-4	12µM*	u	12%	23µM*
COc1cc(C(=O)NNC(=O)C2CC2)cc(OC)c1OC	-15	-6	-18%	-4	1%	-3%
COc1ccccc1-c1c(C)oc2c(CN3CCOCC3)c(O)ccc2c1=O	1	0	26%	0	3%	3%
CCCCCC/C=C/c1ccc([C@H]2[C@H]3C=CC[C@@H](C)[C@@H]3C(=O)N2Cc2ccccc2)c(F)c1	18	1	16µM*	28	-2%	u
CCCCCCCN1C2=NCCCN2c2ccccc21	-15	-8	2.3µM*	-72*	x	2.6µM*
COc1ccc(Br)cc1C(=O)Nc1cccc2ccc(C)nc12	x	-10	-3%	x	u	-7%
